Source: PubChem BioAssay
A549 tox: kills or reduces viability of A549 cells in Nrf2 counter-screen; AID 504648; 0.16% of 390,000 active; Potency, µM (titrated, usually from 46 µM), hits mostly inhibitors; A549 ARE-Fluc cells, CellTiter-Fluor viability, 18-24 h
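A549 ARE_Fluc cells in 5% FBS OPTI-MEM were exposed to compounds in concentration-response for 18-24 h at 37 deg C. Viability was read by CellTiter-Fluor fluorescence (Ex 405/Em 525) after 30 min, before the luciferase read.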
Nrf2 block: inhibitors of Nrf2 signaling; A549 ARE-Fluc reporter, luciferase luminescence, 18-24 h; Potency, µM (series often up to 46 µM), usual class: inhibitors; 2.1% of 360,000 active; also: nearly all actives have a fitted effect of over 60% in size
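Nrf2 function is reported as luminescence of an ARE-controlled luciferase in A549 cells. Compounds were tested at several concentrations, and a CellTiter-Fluor read on the same wells flagged cytotoxicity.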
ATXN viability: cell viability loss in ATXN counter-screen. S2 cells (HEK-293 line with an ATXN2-luciferase reporter) viability, CellTiter-Fluor protease fluorescence, 24 h. Potency, µM (highest dose often 56.7 µM), usual class: cytotoxic. 0.49% of 400,000 active; also: nearly all actives have a fitted effect of over 40% in size
Nrf2 ARE act: Nrf2 pathway activation; AREc32 ARE-luciferase reporter (MCF7-derived line), luminescence, 24 h; Potency, µM (highest dose often 46.1 µM), actives largely listed as activators; 0.31% of 410,000 active; AID 624171; also: nearly all actives have a fitted effect of over 65% in size
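AREc32 cells carrying an ARE-driven firefly luciferase, 1000 cells/well in OPTI-MEM with 5% FBS, dosed after overnight attachment and incubated 24 hr at 37 deg C. Steady-Glo luminescence read after 30 min at RT.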
ATXN2 expr inh: ATXN2 expression inhibition; HEK-293 ATXN2-luciferase reporter, luminescence, 24 h; Potency, µM (doses to about 57 µM), hits mostly inhibitors; 0.72% of 360,000 active; AID 1745845; also: nearly all actives have a fitted effect of over 55% in size
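qHTS (up to 57 uM final) was run with 24 h compound exposure of reporter cells at 37 °C. Each well was multiplexed: SteadyGlo luminescence measured ATXN2-luciferase expression after a fluorogenic Gly-Phe-AFC viability readout (25 uM final).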
Numbers stand for hits; n = inactive; u = inconclusive; x = not tested or not shown; [ ] = dose if it differs, or a comment. Rows were chosen to be rich in hits. Some 2.9% of all compounds tested hit in one or more screens of this group. Calls follow the shape of the dose curve; as a rule, active = well fitted curve in the direction sought with a large enough effect; inconclusive = small, poorly fitted or top-dose-only effect, or another doubt; inactive = no such curve, though single readings can be large; an effect the other way counts as inactive or inconclusive.

SMILES	A549 tox	Nrf2 block	ATXN viability	Nrf2 ARE act	ATXN2 expr inh
S=c1[nH]nc(-c2cc(-c3ccccc3)n[nH]2)n1/N=C/C(Br)=C/c1ccccc1	u	23µM	30µM	u	u
Cc1c(C(=O)N2CCOCC2)sc(NC(=O)c2ccc([N+](=O)[O-])cc2)c1C#N	n	u	u	n	u
COc1ccc(N(C(=O)CCl)C(C(=O)NC2CCCCC2)c2cccnc2)cc1 (stereo unspecified)	n	n	8.91µM	u	14.1µM
COc1ccccc1-c1nnc(NC(=O)c2ccc(S(=O)(=O)N(C)Cc3ccccc3)cc2)o1	n	5.8µM	u	n	u
CN1CCN(C(=S)NC(=O)c2ccc(S(=O)(=O)N3CCOCC3)cc2)CC1	n	n	n	n	x
O=C1CN(C(=O)COc2ccc(Cl)cc2Cl)C(c2ccc(F)cc2)c2cc(F)ccc2N1 (stereo unspecified)	n	n[9.27 µM]	u	n	u
Cc1cc(C)cc(NC(=O)CN2CCc3cc4c(cc3C2C)OCCCO4)c1 (stereo unspecified)	n	26µM	n	n	n
CCOC(=O)C1(CCOc2ccccc2)CCN(Cc2cccc3nonc23)CC1	n	20.6µM	n	n	x
CCCCC(=O)Nc1ccc(C(=O)Nc2ccc(OC)cc2[N+](=O)[O-])cc1	u	21µM	u	n	u
O=C(NCc1ccncc1)C1CCN(S(=O)(=O)c2cccc(C(F)(F)F)c2)CC1	n	n	n	n	n
Nc1nccc(/C=C/c2ccc(Cl)cc2)n1	n	u	n	u	n
CCOC(=O)c1cnc(-n2nc(C)cc2C)nc1NC1CCCC1	u	u	u	n	u
COc1cc(OC)c(C#N)c(S(=O)(=O)Cc2ccccc2)c1	n	n	n	n	n
CC(=O)c1sc2nc(-c3cccs3)ccc2c1N	n	u	n	13µM	n
CSc1ccc(CNC(=O)C(C)n2nc(C)c3c(C)n(-c4ccccc4)nc3c2=O)cc1 (stereo unspecified)	n	n	u	n	n
C/C(N)=C(/C#N)C(=O)CSc1nc2scc(-c3ccccc3)c2c(=O)n1C	n	14.6µM	n	n	n
NC(=O)c1sc(-c2ccsc2)cc1NS(=O)(=O)c1ccc(C(F)(F)F)cc1	n	15µM	n	n	n
COC(=O)c1c(-c2ccc(F)cc2)csc1NC(=O)C1CCCO1 (stereo unspecified)	n	18.4µM	n	n	x
O=S(=O)(NC1CCCCC1)c1cccc(-c2nnc(-c3ccccc3)o2)c1	n	u	n	n	n
Cc1cc(Nc2cccc(Cl)c2)nc2ccc(NC(=O)Cc3ccc(Cl)cc3)cc12	u	23µM	n	n	u
Cc1ccc(Nc2ncnc(-n3cccc3)n2)cc1Cl	n	u	n	u	x
CCN(CC)C(=O)[C@H]1C[C@H](CC(=O)NCc2cccc(C(F)(F)F)c2)C(=O)N2CCc3c([nH]c4cc(-c5ccco5)ccc34)[C@]12C	u	18.4µM	u	n	u
Cn1c(=NC(=O)CCl)sc2ccccc21	n	u	32µM	u	u
c1ccc(N2CCN(c3ncnc4c3oc3ccccc34)CC2)cc1	n	n	u	n	u
CC(C)(C)CC(=O)Nc1nnc(C(F)(F)F)s1	n	u	n	n	n
SMILES	A549 tox	Nrf2 block	ATXN viability	Nrf2 ARE act	ATXN2 expr inh
COC(=O)c1nc2nc(C)cc(=O)n2[nH]1	n	n	n	n	n
CCNC(=O)c1cccc(NC(=O)c2cc(C3CC3)nc3c2cnn3C(C)C)c1	n	18µM	n	n	n
CCOC(=O)C1(Cc2ccc(OC)cc2)CCN(C(=O)C2=CCCC2)CC1	n	n	n	n	n
O=C(C(=Cc1ccccc1)CN1CCCCC1)c1ccccc1	u	u	8.44µM	n	u
COc1ccc(S(=O)(=O)N2CCN(CCCOc3ccc(F)cc3)CC2)cc1OC	n	23µM	n	n	n
COc1ccc(OC)c(NC(=O)C(C)Oc2ccc(Br)cc2)c1 (stereo unspecified)	n	n	x	n	n
COc1ccc(C(=O)N2CCN(c3ccccc3)CC2)cc1S(=O)(=O)N1CCCC1	n	n	n	n	n
CCOC(=O)c1ccc(Nc2nc(C)cc(C)c2C#N)cc1	n	n	n	n	n
C/C=C/c1cnc2c(c1)C(=O)N([C@H](C)CO)C[C@@H](C)[C@@H](CN(C)C(=O)NC1CCCC1)O2	x	x	n	n	n
Cc1nc(SCCC(=O)O)c2cc(-c3ccccc3)sc2n1	n	u	n	n	2µM
CCc1c(O)cc(O)c(C(=O)c2ccc(OCCN3CCOCC3)c(OC)c2)c1CC(=O)N(CCOC)CCOC	x	x	x	x	1.1µM
CC(=O)Nc1ccc(NC(=O)Cn2nc([N+](=O)[O-])c(Br)c2C)cc1	n	n	n	n	n
COc1ccc(CNC(=O)c2csc(Cc3ccc(Cl)cc3)n2)cc1	n	23µM	n	n	n
O=c1oc2ccccc2cc1-c1nc(-c2cccs2)cs1	n	x	x	2.5µM	n
CN(c1ccccc1)c1ccc(/C=N/NC(=O)CC#N)cc1	n	n	n	n	13µM
Cc1c(C(=O)NCc2ccco2)oc2ccc(Br)cc12	n	u	n	u	n
O=C1C=C(Nc2ccccc2O)c2ccccc2C1=O	u	u	u	n	14.1µM
Cc1cccc(C(=O)N(CC(=O)Nc2sc(C)c(C)c2C(N)=O)C2CCCC2)c1	n	u	n	n	n
Cc1ccc(NC(=O)c2cc(S(=O)(=O)c3ccccc3)ccc2Cl)cc1	n	u	n	n	n
CCc1cccc(NC(=O)CSCc2nc3sc(C)c(C)c3c(=O)[nH]2)c1	n	n	n	n	n
Cc1ccc(S(=O)(=O)N2CCOCC2)cc1C(=O)OCC(=O)N1CCCCC1	n	n	n	n	n
CNC(=O)c1ccc(Nc2nc(-c3ccccc3)nc3ccccc23)cc1	n	23µM	n	n	n
CC1CCN(Cc2c(C(=O)N/N=C/c3cccc(C(F)(F)F)c3)nnn2-c2nonc2N)CC1	n	n	n	n	n
Cc1cccc2c(=O)cc(CSc3ccccc3NC(=O)c3cccc(Br)c3)[nH]c12	n	x	17.8µM	n	n
CC(C)c1ccc(CNCCSc2nnnn2C)cc1	n	u	n	n	n
CNC1=C(N(C(C)=O)c2ccc(Br)cc2)C(=O)c2ccccc2C1=O	u	16µM	x	n	u
Cc1cccc(Nc2nc(N)c([N+](=O)[O-])c(N3CCCC(C)C3)n2)c1 (stereo unspecified)	n	16µM	u	n	u
COc1ccc(-c2n[nH]c(C(F)(F)F)c2-c2cc3ccccc3o2)c(O)c1	16µM	16µM	u	n	u
CCN1/C(=C/c2ccc3cc(C)ccc3[n+]2CC)Sc2cc(C)c(C)cc21	u	1.3µM	u	n	u
